Screens as filed in PubChem BioAssay.
SRC1 inh: inhibits human SRC1 coactivator; AID 588354; HEK293 GAL4-SRC1 luciferase reporter, luminescence; inhibition, % at 3.6 µM; 360,000 tested, 0.12% active;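 active = inhibition above the campaign mean plus 3 SD, with each screening campaign given its own cutoff, cut at about 60% in these data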
Target sequence (Q15788 whole entry, looked up, the tested form may be a part): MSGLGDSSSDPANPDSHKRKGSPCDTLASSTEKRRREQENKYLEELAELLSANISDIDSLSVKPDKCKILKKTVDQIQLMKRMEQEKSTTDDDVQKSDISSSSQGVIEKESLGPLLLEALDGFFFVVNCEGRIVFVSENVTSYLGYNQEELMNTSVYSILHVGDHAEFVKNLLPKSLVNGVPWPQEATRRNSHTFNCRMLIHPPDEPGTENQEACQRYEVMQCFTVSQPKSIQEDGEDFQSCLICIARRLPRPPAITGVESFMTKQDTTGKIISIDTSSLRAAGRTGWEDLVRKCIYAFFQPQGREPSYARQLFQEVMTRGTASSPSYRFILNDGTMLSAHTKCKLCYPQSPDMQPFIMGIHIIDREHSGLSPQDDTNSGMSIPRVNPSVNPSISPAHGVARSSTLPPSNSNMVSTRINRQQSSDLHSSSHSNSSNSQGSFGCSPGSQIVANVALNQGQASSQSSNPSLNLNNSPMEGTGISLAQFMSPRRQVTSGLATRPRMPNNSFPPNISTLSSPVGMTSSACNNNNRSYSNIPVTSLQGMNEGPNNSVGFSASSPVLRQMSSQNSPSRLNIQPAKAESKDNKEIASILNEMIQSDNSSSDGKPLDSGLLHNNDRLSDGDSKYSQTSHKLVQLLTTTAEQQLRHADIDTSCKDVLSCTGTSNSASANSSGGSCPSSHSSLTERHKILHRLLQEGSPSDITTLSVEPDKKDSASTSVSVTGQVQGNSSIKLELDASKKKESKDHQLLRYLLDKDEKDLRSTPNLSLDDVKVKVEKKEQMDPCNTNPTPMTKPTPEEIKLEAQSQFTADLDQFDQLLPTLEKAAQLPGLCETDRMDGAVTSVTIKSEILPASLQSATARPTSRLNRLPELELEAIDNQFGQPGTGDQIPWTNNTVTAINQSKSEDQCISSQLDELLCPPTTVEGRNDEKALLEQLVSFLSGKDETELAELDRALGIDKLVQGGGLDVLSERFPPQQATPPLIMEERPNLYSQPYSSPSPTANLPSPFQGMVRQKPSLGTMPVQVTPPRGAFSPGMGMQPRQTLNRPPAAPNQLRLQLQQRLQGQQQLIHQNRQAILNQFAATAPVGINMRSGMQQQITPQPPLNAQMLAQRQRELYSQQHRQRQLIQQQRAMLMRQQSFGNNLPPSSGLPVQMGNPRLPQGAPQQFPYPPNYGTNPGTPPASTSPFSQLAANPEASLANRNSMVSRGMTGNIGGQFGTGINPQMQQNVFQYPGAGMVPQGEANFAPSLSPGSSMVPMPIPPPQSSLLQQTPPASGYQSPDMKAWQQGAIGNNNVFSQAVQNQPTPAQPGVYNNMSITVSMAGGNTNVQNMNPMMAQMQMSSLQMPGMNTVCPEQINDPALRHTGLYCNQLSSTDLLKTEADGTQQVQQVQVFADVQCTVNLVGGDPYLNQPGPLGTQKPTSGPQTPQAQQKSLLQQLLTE
SRC2 inh: human SRC2 (NCOA2) inhibition; Q15596; HEK293 GAL4-SRC2 luciferase reporter, luminescence; inhibition, % at 9 µM; 370,000 tested, 0.17% active; AID 651957;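 active = inhibition above the mean inhibition of all tested compounds plus 3 SD, set per campaign, cut at about 52% in these data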
Gli-Sufu antag: blocks Gli-Sufu signaling in a luciferase reporter; Sufu-KO-LIGHT fibroblasts, Gli luciferase reporter luminescence; inhibition, % at 5 µM; 340,000 tested, 0.74% active; AID 588413;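 active = inhibition above about 55%, limit read from the data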
LRH-1 inv ag: NR5A2 inverse agonism in reporter assay; 360,000 tested, 0.13% active; HEK293T StAR-luciferase reporter, LRH-1 transfected, 24 h; O00482; inhibition, % at 3.6 µM;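 active = inhibition above the mean inhibition of all tested compounds plus 3 SD, cut at about 73% in these data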
NCOA3 inh: inhibitors of human steroid receptor coactivator 3 (SRC3); Q9Y6Q9; HEK293 GAL4-SRC3 luciferase reporter, luminescence; inhibition, % at 3.6 µM; 360,000 tested, 0.17% active;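 active = inhibition above a per-campaign cutoff, the mean of all compounds plus 3 SD, cut at about 60% in these data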;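 note: higher means less SRC3-driven luciferase light from the GAL4 reporter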
NR2F2 inh: NR2F2 (human) inhibition, primary screen; P24468; HEK293T NGFI-A luciferase reporter, luminescence; inhibition, % at 8.6 µM; 370,000 tested, 0.7% active;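 active = inhibition above a per-plate cutoff, mean inhibition of test wells between control levels plus 3 SD, cut at about 38% in these data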;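 note: cells cotransfected with COUP-TFII expression vector driving the NGFI-A reporter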
Gal4-VP16 ctr: counter-screen for COUP-TFII antagonists: inhibitors of VP16; shares compounds with NR2F2 inh; HEK293 Gal4-VP16 luciferase reporter, luminescence; inhibition, % at 8.5 µM; 2,500 tested, 25% active; AID 687007; in the data active = inhibition above about 13%
NR2F2 inh conf: COUP-TFII (NR2F2) inhibition, confirmation assay | shares compounds with NR2F2 inh | 2,500 tested, 45% active | HEK293 NGFI-A luciferase reporter, luminescence | inhibition, % at 8.5 µM | AID 687008;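 active = mean inhibition over three repeats above a set limit taken from the earlier primary screen, cut at about 38% in these data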
Numbers stand for hits; i = inactive; nt = no result shown. A selection: hits, their analogues and other compounds. The true share with any hit is near 1.2%.

SMILES	SRC1 inh	SRC2 inh	Gli-Sufu antag	LRH-1 inv ag	NCOA3 inh	NR2F2 inh	Gal4-VP16 ctr	NR2F2 inh conf
O=C(OCc1cn(Cc2ccc(F)cc2F)nn1)N1CCOCC1	nt	i	nt	nt	nt	i	nt	nt
COCc1[nH]nc2c1C(c1ccc(Br)cc1)N(c1ccc(OC)cc1)C2=O (stereo not drawn)	nt	i	nt	nt	nt	i	nt	nt
CCCC1CCC2(CC1)CCC2OC(=S)Nc1ccccc1OC (stereo not drawn)	nt	nt	nt	nt	nt	i	nt	nt
CN(c1ccccc1)S(=O)(=O)c1ccc(C(=O)Nc2cccc(S(=O)(=O)N3CCOCC3)c2)cc1	i	i	nt	i	i	56	i	43
COCCCNC(=O)C[C@H]1C[C@@]2(C(=O)OC)C(=C[C@H](COCc3ccccc3)O[C@@H]2C)N(CCC2=CCCCC2)C1=O	nt	i	nt	nt	nt	i	nt	nt
CCCCCCc1ccc(NC(=O)[C@@H]2CC=C[C@@H]3CCN(Cc4ccccc4)C(=O)[C@@H]32)cc1	nt	nt	nt	nt	nt	i	nt	nt
C#Cc1ccc(NC(=O)C2(C)CCN2C(=O)Cc2ccc(C(C)(C)C)cc2)cc1 (stereo not drawn)	i	i	nt	i	i	61	i	43
Cc1ccc(-c2cc(N)n(Cc3ccc(Cl)cc3)n2)cc1	i	i	i	i	i	48	i	i
CN(C)c1ccc(Nc2ncnc3ccc(Br)cc23)cc1	i	i	i	i	i	38	i	i
O=S(=O)(Nc1cc(Sc2ncn[nH]2)c(O)c2ccccc12)c1ccccc1	89	70	i	89	84	72	i	i
O=C(CCCCCN1C(=O)C2C3C=CC(C3)C2C1=O)Nc1cc(F)cc(F)c1 (stereo not drawn)	nt	i	nt	nt	nt	i	nt	nt
COC(=O)C1CCCN(C(=O)C2CCN(S(=O)(=O)c3cccc4cccnc34)CC2)C1 (stereo not drawn)	nt	i	nt	nt	nt	i	nt	nt
COc1ccc2c(c1)[C@@H](NC(=O)c1ccncc1)[C@H](C)[C@H]2c1ccccc1	nt	i	nt	nt	nt	i	nt	nt
CCOc1ccc(-c2noc(CCC(=O)O)n2)cc1	i	73.1	i	i	i	81.8	66.2	57.0
COC(=O)N(C)c1nc2ccccc2s1	i	i	i	i	i	i	nt	nt
COC(=O)c1ccc2nc(Nc3nc4ccc(F)cc4s3)sc2c1	i	i	i	i	i	52	i	58
Cc1ccc(C)c(-c2nnc(NC(=O)c3ccco3)o2)c1	i	i	i	i	i	i	nt	nt
COc1ccc(OC)c(NC(=O)CSc2nnc(CNC(=O)c3ccccc3F)o2)c1	i	i	i	i	i	i	nt	nt
CCOC(=O)CCC(NC(=O)c1cncc(O)c1)C(=O)OCC (stereo not drawn)	i	i	i	i	i	i	nt	nt
COc1ccc2[nH]c3c(NCCC4=CCCCC4)ncnc3c2c1	i	i	68	i	i	54	i	i
COc1ccc(C(NC(C)=O)c2ccc3cccnc3c2O)c(OC)c1 (stereo not drawn)	i	nt	i	i	i	nt	nt	nt
CN(C)S(=O)(=O)c1cccc(CSCc2cccc(S(=O)(=O)N(C)C)c2)c1	i	i	56.5	i	i	56.8	i	56.1
CCN(CC)c1nc(C=Cc2ccc(N(C)C)cc2)c2nccnc2n1	i	66	nt	i	i	88	i	i
CN(C)c1ccc(C=C2SC(=S)NC2=O)cc1	i	i	i	i	i	i	nt	nt
CN(C)c1cccc(-c2ccnc(N3CCC(C(N)=O)CC3)n2)c1	nt	nt	nt	nt	nt	i	nt	nt
Cc1ccc(-c2csc(=Nc3cccnc3)n2CCCn2ccnc2)cc1C	63	62	i	i	i	55	18	45
CC[C@H](C)C1OC(=O)[C@@H](C)[C@@H](CC)NC(=O)[C@H](C)N(C)C(=O)C(C)(C)C(=O)C(C)NC(=O)[C@H](Cc2ccc(OC)cc2)N(C)C(=O)[C@H](C(C)C)N(C)C(=O)CNC(=O)[C@H](CC(C)C)N(C)C(=O)CNC1=O (stereo partly drawn)	i	nt	nt	i	i	nt	nt	nt
COc1cc(/C=C2\COC/C(=C\c3ccc(O)c(OC)c3)C2=O)ccc1O	i	i	i	i	i	63	i	i
O=C(NC1CCCc2c1cnn2-c1ccccc1F)c1ccncc1 (stereo not drawn)	i	i	nt	i	i	63.4	13.7	49.0
